Screening data (PubChem)
A selection: hits, their analogues and other compounds. The true share with any hit is near 4%.
Luciferase inh: inhibitors of firefly luciferase | AID 411 | P08659 | Potency, µM (titrated, usually from 57.1 µM), actives largely listed as inhibitors | purified firefly luciferase, luminescence, 8 min | 2.2% of 72,000 active; note: nearly all actives have a fitted effect of over 40% in size
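Firefly luciferase (PKLight detection mix) with 10 uM ATP in pH 7.2 imidazole buffer (KCl, MgCl2, Tween 20, BSA). Compounds tested across a concentration series (qHTS). Luminescence read after 8 min at ambient temperature.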
PK Bst: modulators of Bacillus stearothermophilus pyruvate kinase; purified pyruvate kinase, luminescence ATP production; ribose 5-phosphate activator present at AC10; Potency, µM; AID 361; 1.2% of 51,000 active; in the data active = potency below about 11 µM; inconclusive = mostly about 12 µM to 25 µM;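 the screen sought inhibitors and activators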
Tau fil binding: binds recombinant human tau filaments; P10636; recombinant tau filaments, thioflavin S fluorescence, 15 h; filaments grown with octadecylsulfate alongside compound; Potency, µM (series often up to 57.1 µM); 2% of 71,000 active; AID 596;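 note: actives lower thioflavin S fluorescence by blocking filaments or displacing dye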
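His-tagged recombinant human tau (exons 2, 3, 10; 1 uM final) fibrillized with 30 uM sodium octadecylsulfate, 15 h at 37 C, in pH 7.4 HEPES buffer with 10 uM thioflavine S and 5 mM DTT. Reduced ThS fluorescence (450/510 nm) marks activity.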
Caspase-1 inhib: allosteric or competitive inhibitors of human caspase-1; 0.03% of 75,000 active; Potency, µM (series often up to 57.5 µM), most hits filed as inhibitors; Caspase-1 enzyme, Ac-WEHD-AFC fluorogenic rate; P29466
Casp7 inh: caspase-7 (human) inhibition, allosteric or competitive; P55210; recombinant caspase-7, Ac-DEVD-AFC fluorescence rate; Potency, µM (doses to about 57.5 µM), most hits filed as inhibitors; 0.02% of 75,000 active; active = well fitted inhibition curve with a large enough effect in the main read-out, with a control signal flat, not every such curve was filed as active; inconclusive = small, poorly fitted or top-dose-only effect, or a change in a side signal
Of the large screens only hits and unclear results are named; the others gave an inactive call. Unless noted, calls come from the whole dose curve; as a rule, active = well fitted curve in the direction sought with a large enough effect; inconclusive = small, poorly fitted or top-dose-only effect, or another doubt; inactive = no such curve, though single readings can be large; an effect the other way counts as inactive or inconclusive.

CC(=O)OC(C)(C)N=Nc1ccc(Br)cc1	none (no result: PK Bst, Caspase-1 inhib, Casp7 inh)
O=C(c1ccc2nc(-c3ccco3)c(-c3ccco3)nc2c1)N1CCN(c2ccccc2)CC1	Tau fil binding 1µM, Casp7 inh inconclusive (no result: Caspase-1 inhib)
O=C(Nc1cccc(C(F)(F)F)c1)C1CCCN1S(=O)(=O)c1cccc2cccnc12 (centres undefined)	PK Bst 8.29
COC(=O)c1sc(N2C(=O)c3oc4ccccc4c(=O)c3C2c2cccs2)nc1C (centres undefined)	none
O=C(c1cc2nc(-c3ccco3)cc(C(F)(F)F)n2n1)N1CCCc2ccccc21	none
Cn1c2ccccc2c2ncn(CCCN3CCOCC3)c(=O)c21	PK Bst 9.71
O=C(c1ccccc1)[C@H](Nc1ccc2ccccc2c1)c1ccccc1	none (no result: PK Bst)
Cc1cc(C)c(C#N)c(SCC(=O)c2cccs2)n1	Tau fil binding 2.51µM (no result: PK Bst)
NCCC(=O)N[C@H](Cc1cnc[nH]1)C(=O)O	none (no result: Luciferase inh, PK Bst, Tau fil binding)
Cn1cccc1C(=O)N1CCC2(CCCN(c3ccccn3)C2)CC1	none (no result: PK Bst)
COC(=O)c1ccc(CSc2nc3ccccc3o2)cc1	Luciferase inh 16µM
CNCC[C@H](Oc1ccccc1OC)c1ccccc1	Tau fil binding inconclusive (no result: PK Bst)
Cc1nc2cnc(N3CCNCC3)nc2n(CCC#N)c1=O	Casp7 inh inconclusive (no result: PK Bst, Caspase-1 inhib)
O=C(c1cnccn1)N1CCC2(CC1)CN(Cc1nccs1)C2	none (no result: PK Bst)
CCOC(=O)C1CCN(C(=O)c2cc3cc4cc(OC)ccc4nc3o2)CC1	none
CC[C@H](NC(C)C)[C@H](O)c1ccc(O)c2[nH]c(=O)ccc12	Tau fil binding 32µM (no result: PK Bst)
CC1=C(C(=O)NC2CCCC(C)C2C)C2(CCCCC2)OC1=O (centres undefined)	none (no result: PK Bst)
CCC(=O)c1ccc2c(c1)N(CCCN(C)C)c1ccccc1S2	Tau fil binding inconclusive (no result: PK Bst)
Cc1ccc(-c2cc(-c3nnc(SCC(=O)N(C)CCC#N)n3N)c3ccccc3n2)cc1	Luciferase inh 12.6µM
COc1cc(-c2nnn(CC(=O)NC3CCS(=O)(=O)C3)n2)ccc1OCc1ccccc1 (centres undefined)	Luciferase inh 13µM (no result: PK Bst)
CCOC(=O)N1CCN(C(=O)CSc2nnc(-c3ccc(C(C)(C)C)cc3)o2)CC1	Luciferase inh 1.3µM (no result: PK Bst)
C/C(=N/Nc1nc(C)cc(=O)[nH]1)C(=O)O	none (no result: PK Bst)
O=C1c2cccc3c(Cl)ccc(c23)C(=O)N1O	PK Bst 5.1
COc1cccc(N=Cc2ccc(O)cc2O)c1	Tau fil binding 32µM (no result: PK Bst)
C(=N\n1cnnc1)/c1ccc2ncccc2c1	Tau fil binding 13µM
Cn1c(-c2ccc(CN3CCCCC3)o2)nc2ccccc21	Luciferase inh 13µM
CC(=O)N1CCC[C@@]2(CCN(C(=O)Nc3cccc(C#N)c3)C2)C1	none (no result: PK Bst)
CC(=O)O[C@H](CC(=O)O)C[N+](C)(C)C	Tau fil binding 39.8µM (no result: PK Bst)
c1ccc2c(c1)nnn1c3ccccc3nc21	Luciferase inh 13µM, Tau fil binding 7.9µM (no result: PK Bst)
COc1ccc2c(c1)Cc1cc(N=[N+]([O-])c3ccc4c(c3)Cc3cc(OC)ccc3-4)ccc1-2	Tau fil binding 3.2µM (no result: PK Bst)
CCCCCC[C@@H]([C@H](C)O)n1cnc2c(N)ncnc21	none (no result: PK Bst)
CC(=NC1CCCC1)c1c(C)[nH]n(-c2nc3ccccc3s2)c1=O	Luciferase inh 12.6µM (no result: Tau fil binding, Caspase-1 inhib, Casp7 inh)
O=c1c2ccccc2oc2nc(-c3ccco3)n(Cc3ccccc3)c(=O)c12	Tau fil binding 20µM
Cc1cc(-c2cc(C)c(O)c(C(C)(C)C)c2)cc(C(C)(C)C)c1O	none (no result: PK Bst)
O=S(=O)(Nc1ccc2c(c1)OCCO2)c1cccs1	PK Bst 4.21
Nc1ccc2c3c(cccc13)CC2	none (no result: Tau fil binding, Caspase-1 inhib, Casp7 inh)
O=C(Nc1ccc2c(c1)nc1n2CCSC1)c1ccccc1	Luciferase inh 10µM, PK Bst inconclusive
Cc1nc2ccc(Cl)cc2nc(C)/c1=N\O	Luciferase inh inconclusive, Tau fil binding 13µM
C[C@]12C=CC(=O)C=C1CC[C@@H]1[C@H]3C[C@@H](O)[C@](O)(C(=O)CO)[C@@]3(C)C[C@H](O)[C@]12F	none (no result: PK Bst)
CC1CCN(CC[C@@H]2CCCN2S(=O)(=O)c2cccc(O)c2)CC1	none (no result: PK Bst)
O=c1c(-c2ccc(F)c(F)c2)nc2cncnc2n1Cc1ccccc1Cl	Tau fil binding 7.9µM (no result: PK Bst)
CC(=O)c1ccc2c(c1)N(CCCN(C)C)c1ccccc1S2	Tau fil binding 3.2µM (no result: PK Bst)
COc1cccc(Cn2c(=O)c(-c3cc(F)cc(F)c3)nc3cnc(N4CCNCC4)nc32)c1	Tau fil binding 4µM, Casp7 inh inconclusive (no result: PK Bst, Caspase-1 inhib)
C=CCn1c(=O)c(C(=O)Nc2nnc(C)s2)c(O)c2ccccc21	none
O=c1c(-c2cc(F)cc(F)c2)nc2cnc(N3CCNCC3)nc2n1Cc1ccc(F)cc1	Tau fil binding 4µM, Casp7 inh inconclusive (no result: PK Bst, Caspase-1 inhib)
Cn1c(-c2ccc(N)cc2)nc2ccccc21	Luciferase inh inconclusive (no result: PK Bst)
C[C@@H]1C(=O)N(C)C(=O)c2nc[nH]c21	none (no result: PK Bst)
O=c1oc2c3c4c(cc2s1)CCCN4CCC3	Tau fil binding 25µM (no result: PK Bst)
c1ccc2[nH]c(-c3cscn3)nc2c1	none
CCn1cc(SCC(=O)NCc2ccc3c(c2)OCO3)c2ccccc21	Luciferase inh 2µM (no result: PK Bst)
Cc1nc2ccccc2c2nc3ccccc3n12	none (no result: PK Bst)
Cc1cc(NC(=O)Cc2cccs2)no1	Tau fil binding 15.8µM
CCOC(=O)Cc1csc(NC(=O)c2ccc3c(c2)OCO3)n1	Luciferase inh 20µM (no result: PK Bst)
CCc1ccc2c(-c3cccc(Cl)c3)nc(=O)n(CC)c2n1	Tau fil binding 32µM (no result: PK Bst)
Cc1ccc(-c2nn(CC(=O)NCCN3CCOCC3)c(=O)c3ccccc23)cc1	none
Nc1cccc2c(N)cccc12	Tau fil binding 32µM (no result: Luciferase inh, PK Bst)
C=C(C)C(O)/C=C/c1ccc(OC)cc1 (centres undefined)	none (no result: Luciferase inh, PK Bst, Tau fil binding)
CCCC/C=C/C(NC(=O)c1cccs1)c1ccccc1 (centres undefined)	none (no result: Luciferase inh, PK Bst)
COc1ccc2c(=O)c3c(=O)n(Cc4ccco4)c(-c4ccc(C)cc4)nc3oc2c1	Tau fil binding 10µM
N#Cc1c(-c2ccco2)cc(-c2ccc(F)cc2)nc1N	PK Bst 4.7, Casp7 inh inconclusive (no result: Caspase-1 inhib)
O=S(=O)(O)c1ccc2cc(N=Nc3cc(S(=O)(=O)O)c4cccnc4c3O)ccc2c1	none (no result: PK Bst)
CC1(C)N=C(N)N=C(N)N1c1cccc(CSc2ccccc2)c1	none (no result: PK Bst)
CC(C)(C)c1ccc(-c2noc(CCC(N)=O)n2)cc1	Luciferase inh 13µM
COc1ccc(C(=O)N2CCC[C@@]3(CCN(CC(C)C)C3)C2)cc1	none (no result: PK Bst)
COCCNC(=O)C1(C)C=CCN1C(C)=O (centres undefined)	none (no result: Luciferase inh, PK Bst)
COc1cc2c3cc1Oc1cc(ccc1O)C[C@@H]1c4c(cc(OC)c(O)c4Oc4ccc(cc4)C[C@H]3[N+](C)(C)CC2)CC[N+]1(C)C	none (no result: PK Bst)
COc1cccc(Cn2c(=O)c(-c3cccc(C#N)c3)nc3cnc(N4CCN(C)CC4)nc32)c1	Tau fil binding 3.16µM, Casp7 inh inconclusive (no result: PK Bst, Caspase-1 inhib)
